Results on 41 compounds are retold here after the antibiotic and cytotoxicity screens of Wong et al. (2023).

The structures appear in SMILES notation. Among all 39,000 compounds or so, about 1,500 (3.8%) were called active. What follows is part of a selection rich in actives, with near analogues and random picks from the rest.

The experiment deals with HSkMC (human skeletal muscle cells). In words: cytotoxicity call (relative viability < 0.9). The settings on record: 10 µM.
As to `Cc1ccc(S(=O)(=O)Nc2ccc3c(c2)C(=O)N([C@H](C)CO)C[C@@H](C)[C@H](CN(C)S(=O)(=O)c2ccc(Cl)cc2)OCCCC[C@@H](C)O3)cc1`, the cytotoxicity call was “inactive”.

On to `COCC(=O)N1C[C@@H](C)[C@@H](OC)CN(C)C(=O)c2cc(NC(=O)c3ccc(OC)cc3)ccc2OC[C@@H]1C`, for which the cytotoxicity call was “inactive”.

For `C[C@@H]1CCCCO[C@@H](CN(C)CC2CCCCC2)[C@H](C)CN([C@H](C)CO)C(=O)c2cc(NC(=O)CCC(F)(F)F)ccc2O1`, the cytotoxicity call is “inactive”.

Regarding `C[C@@H]1CN([C@H](C)CO)C(=O)c2cc(NC(=O)Nc3cccc4ccccc34)ccc2O[C@@H]1CN(C)Cc1ccc2c(c1)OCO2`, the cytotoxicity call is “inactive”.

On to `C[C@H]1CN([C@@H](C)CO)C(=O)c2cccc(NC(=O)Nc3ccc(F)cc3)c2O[C@@H]1CN(C)Cc1ccc(Cl)c(Cl)c1`, for which the cytotoxicity call is “active”.

As to `CC(=O)OCC(=O)C1(O)CCC2C3CCC4=CC(=O)C=CC4(C)C3(F)C(O)CC21C` (stereo unspecified), the cytotoxicity call was “inactive”.

For the compound `COc1ccc(NC(=O)Nc2ccc3c(c2)C(=O)N([C@H](C)CO)C[C@@H](C)[C@H](CN(C)Cc2ccc(Cl)c(Cl)c2)OCCCC[C@H](C)O3)cc1`, the cytotoxicity call is “active”.

With `C[C@@H]1CN([C@@H](C)CO)C(=O)c2cc(NS(=O)(=O)c3ccc(F)cc3)ccc2O[C@@H]1CN(C)Cc1ccc(-c2ccccc2)cc1`, the cytotoxicity call is “active”.

`C[C@@H]1CC[C@@]2(OC1)O[C@H]1C[C@H]3[C@H]4C[C@@H](O)[C@H]5C[C@@H](O[C@@H]6O[C@H](CO)[C@H](O[C@@H]7O[C@H](CO)[C@@H](O)[C@H](O[C@@H]8OC[C@@H](O)[C@H](O)[C@H]8O)[C@H]7O[C@@H]7O[C@H](CO)[C@@H](O[C@@H]8O[C@H](CO)[C@@H](O)[C@H](O)[C@H]8O)[C@H](O)[C@H]7O)[C@H](O)[C@H]6O)[C@H](O)C[C@]5(C)[C@@H]4CC[C@]3(C)[C@H]1[C@@H]2C`: the cytotoxicity call is “active”.

Regarding `C[C@H](CO)N1C[C@H](C)[C@H](CN(C)Cc2ccc(Cl)c(Cl)c2)Oc2ccc(NS(=O)(=O)c3cccs3)cc2CC1=O`, the cytotoxicity call is “inactive”.

As for `C[C@@H]1CN([C@@H](C)CO)C(=O)Cc2cc(NS(=O)(=O)c3ccccc3)ccc2O[C@@H]1CN(C)Cc1ccc(Oc2ccccc2)cc1`, the cytotoxicity call is “active”.

For `Cc1noc(C)c1S(=O)(=O)Nc1ccc2c(c1)C(=O)N([C@@H](C)CO)C[C@@H](C)[C@@H](CN(C)C(=O)Nc1cccc3ccccc13)OCCCC[C@H](C)O2`, the cytotoxicity call was “inactive”.

In the case of `CC(C)NC(=O)N(C)C[C@@H]1OCCCC[C@@H](C)Oc2ccc(NC(=O)C3CCCCC3)cc2C(=O)N([C@@H](C)CO)C[C@@H]1C`, the cytotoxicity call was “inactive”.

On to `C[C@@H]1CN([C@H](C)CO)C(=O)c2cc(NC(=O)Nc3ccc(C(F)(F)F)cc3)ccc2O[C@H]1CN(C)Cc1ccc(Oc2ccccc2)cc1`, for which the cytotoxicity call is “inactive”.

For the compound `O=C(O[C@@H]1O[C@@H]2COC(=O)c3cc(O)c(O)c(O)c3-c3c(cc(O)c(O)c3O)C(=O)O[C@H]2[C@H](OC(=O)c2cc(O)c(O)c(O)c2)[C@H]1OC(=O)c1cc(O)c(O)c(O)c1)c1cc(O)c(O)c(O)c1`, the cytotoxicity call is “active”.

On to `CN1CCN(C(=O)C[C@H]2C[C@H]3c4cc(NC(=O)c5ccc6c(c5)OCO6)ccc4O[C@H]3[C@@H](CO)O2)CC1`, for which the cytotoxicity call is “inactive”.

Turning to `COCC(=O)Nc1ccc2c(c1)OC[C@@H](C)N(C(=O)Cc1ccccn1)C[C@@H](C)[C@@H](OC)CN(C)C2=O`, the cytotoxicity call is “inactive”.

Take `C[C@H]1NC(=O)[C@H](Cc2ccccc2)NC(=O)[C@@]23C(=O)N[C@@H](Cc4ccccc4)[C@@H]2[C@H](C)[C@@]2(C)O[C@H]2[C@H]3/C=C/C/C=C\CNC1=O`: the cytotoxicity call was “inactive”.

Take `O=C(CCCCCNC(=O)OCc1ccc(CO[C@@H]2C[C@H](C3CCCCC3)C=C(C(=O)N3CCN(Cc4ccc5c(c4)OCO5)CC3)O2)cc1)NO`: the cytotoxicity call is “inactive”.

In the case of `Cc1ccc(S(=O)(=O)N(C)C[C@@H]2Oc3ccc(NC(=O)Cn4cnnn4)cc3CC(=O)N([C@@H](C)CO)C[C@H]2C)cc1`, the cytotoxicity call was “inactive”.

`OC[C@H]1O[C@H](Nc2ccccc2)C[C@@H]1O`: the cytotoxicity call was “inactive”.

For the compound `C[C@@H]1CCCCO[C@@H](CN(C)S(=O)(=O)c2ccc(Cl)cc2)[C@@H](C)CN([C@H](C)CO)C(=O)c2cc(NC(=O)Nc3cccc4ccccc34)ccc2O1`, the cytotoxicity call is “inactive”.

Consider `COc1ccc(NC(=O)Nc2ccc3c(c2)C(=O)N([C@@H](C)CO)C[C@H](C)[C@H](CN(C)Cc2ccc(C(F)(F)F)cc2)O3)cc1`, for which the cytotoxicity call is “inactive”.

Consider `Cc1ccccc1S(=O)(=O)N1C[C@@H](O)COC[C@@H]2O[C@H](CC(=O)N3CCOCC3)CC[C@H]21`, for which the cytotoxicity call was “inactive”.

Consider `CNC(=O)CN1C(=O)[C@@H]2[C@@H](C1=O)[C@@H]1C=C[C@@H]2C1`, for which the cytotoxicity call was “inactive”.

`CC[C@H]1OC[C@@H]2CN(C(=O)CN(C)C)CC[C@H]21`: the cytotoxicity call is “inactive”.

With `COc1ccc(CN(C)C[C@@H]2Oc3ccc(NS(=O)(=O)c4cn(C)cn4)cc3CC(=O)N([C@@H](C)CO)C[C@H]2C)cc1`, the cytotoxicity call was “inactive”.

As for `COc1ccc2c3c([nH]c2c1)[C@H](CO)N(C[C@]13CCN(CC1)S(=O)(=O)c1cn(cn1)C)C(=O)Nc1ccc(cc1)F`, the cytotoxicity call was “inactive”.

Turning to `C[C@@H]1CCCCO[C@@H](CN(C)C(=O)Nc2cccc3ccccc23)[C@H](C)CN([C@H](C)CO)C(=O)c2cc(NS(=O)(=O)c3ccc(F)cc3)ccc2O1`, the cytotoxicity call was “active”.

Turning to `C[C@H]1CCCCO[C@@H](CN(C)C(=O)Nc2cccc3ccccc23)[C@@H](C)CN([C@@H](C)CO)C(=O)c2cc(NC(=O)C3CCCCC3)ccc2O1`, the cytotoxicity call is “inactive”.

For `Cl.Cl.O=C1c2c(O)ccc(O)c2C(=O)c2c(NCCNCCO)ccc(NCCNCCO)c21`, the cytotoxicity call was “active”.

`COc1c(-c2coc3cc4c(cc3c2=O)CC(O)C(C)(C)O4)ccc2c1C=CC(C)(C)O2` (stereo unspecified): the cytotoxicity call was “active”.

As to `COc1ccc(S(=O)(=O)Nc2ccc3c(c2)CC(=O)N([C@@H](C)CO)C[C@H](C)[C@@H](CN(C)S(=O)(=O)c2cn(C)cn2)O3)cc1`, the cytotoxicity call was “inactive”.

Regarding `C[C@@H]1CCCCO[C@H](CN(C)C(=O)Nc2ccc(F)cc2)[C@H](C)CN([C@@H](C)CO)C(=O)c2cc(NS(=O)(=O)c3ccccc3)ccc2O1`, the cytotoxicity call was “inactive”.

Consider `C[C@H](CO)N1C[C@H](C)[C@@H](CN(C)Cc2ccc(Cl)c(Cl)c2)Oc2ccc(NC(=O)CCC(F)(F)F)cc2CC1=O`, for which the cytotoxicity call is “inactive”.

As to `O=C(NCCO)c1cc2ccccc2oc1=O`, the cytotoxicity call is “inactive”.

In the case of `C[C@@H]1CN([C@@H](C)CO)C(=O)c2cc(NC(=O)Nc3cccc4ccccc34)ccc2O[C@@H](C)CCCCO[C@@H]1CN(C)C(=O)C1CCCCC1`, the cytotoxicity call is “active”.

As for `COc1ccc([Si](C)(C)[C@H]2[C@H](CC(=O)N3Cc4ccccc4C[C@H]3CO)O[C@@]3(C(=O)N(Cc4cccc(N5CCC5=O)c4)c4ccccc43)[C@@H]2C)cc1`, the cytotoxicity call is “inactive”.

With `C[C@@H]1CN([C@H](C)CO)S(=O)(=O)c2ccc(C#Cc3ccncc3)cc2O[C@H]1CN(C)C(=O)C1CCOCC1`, the cytotoxicity call was “inactive”.

Take `COC(=O)[C@@H](Cc1ccc(-n2cc(-c3ccc(C(=O)NO)s3)nn2)cc1)N1CC2=C[C@H](C3CC3)n3c(=O)n(C)c(=O)n3[C@@H]2[C@H]1[C@H](O)Cc1ccccc1`: the cytotoxicity call was “inactive”.

Take `C[C@@H]1CCCCO[C@@H](CN(C)Cc2ccc(Cl)c(Cl)c2)[C@@H](C)CN([C@@H](C)CO)C(=O)c2cc(NC(=O)c3ccccc3)ccc2O1`: the cytotoxicity call is “inactive”.
